Inconclusive results are not listed. A call without a number means that no potency is given here. Activity calls are given as the source filed them. Calls come from the whole dose curve; as a rule, active = well fitted inhibition curve with a large enough effect; inconclusive = small, poorly fitted or top-dose-only effect; inactive = flat fitted curve, though single readings scatter.
Potency is the fitted concentration of half-maximal effect.

The assay in a line: BET inhibitor-based combinations targeting novel dependencies in MECOM-rearranged (r) AML: AML-194 cell line (AID 2202237; note: nearly all actives have a fitted effect of over 40% in size). The conditions noted are these: AML-194 (MECOM-r AML) viability, CellTiter-Glo, 48 h; series mostly up to 46 µM. In outline:
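Here, 11-point titrations of each agent were applied to 500 seeded cells and incubated 48 hr; CellTiter-Glo signal, scaled against DMSO and empty wells, was integrated as AUC, then Z-scored within the individual line.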
For orientation: Cellular ATP, detected with luciferase, serves as a proxy for viable cell number.
As for `COc1cc(F)ccc1-c1ncnc(Nc2cccc(CS(C)(=N)=O)c2)n1` (stereo not drawn), the Potency was 934 nM (active). As to `C[C@H](NC(=O)c1c(N)nn2cccnc12)c1cc2cccc(C#Cc3cnn(C)c3)c2c(=O)n1-c1ccccc1`, the Potency was 7230 nM (active). Then `C[C@H]1CNCCCN1S(=O)(=O)c1cccc2cncc(F)c12`, with “inactive”; and `CCCCCCCCCCCC(CC1OC(=O)C1CCCCCC)OC(=O)C(CC(C)C)NC=O` (stereo not drawn), with “inactive”. The value for `COC1CC(C(=O)c2ccc3c(N)ncc(-c4ccc(-c5cnn(C)c5)cc4)c3n2)C1` (stereo not drawn) was 11800 nM (active); that for `COc1ccc(C(=O)N2CCN(c3ccc4c(c3)CCC(=O)N4)CC2)cc1OC` was “inactive”; that for `Cc1ccc(NC(=O)NCc2ccc3c(c2)CN(C2CCC(=O)NC2=O)C3=O)cc1Cl` (stereo not drawn) was 1.9 nM (active). In the case of `COc1ccc(S(=O)(=O)N(C(C)=O)c2ccccc2/C=C/c2cc[n+]([O-])cc2)cc1`, the Potency is 833 nM (active).

`COc1ccc(S(=O)(=O)N2CCc3cccc(-c4ccncc4)c32)cc1`: the Potency is 934 nM (active).

For `CCO[C@@H]1OC(=O)C[C@@H]1NC(=O)[C@@H]1CCCN2C(=O)CC[C@H](NC(=O)c3nccc4ccccc34)C(=O)N12`, the Potency entry is “inactive”. The value for `CCCCC[C@H](O)/C=C/[C@H]1[C@H](O)CC(=O)[C@@H]1CCCCCCC(=O)O` was “inactive”; that for `COc1cc2nccc(Oc3ccc(NC(=O)c4cn(C(C)C)c(=O)n(-c5ccc(F)cc5)c4=O)cc3F)c2cc1OC` was “inactive”. Regarding `CC(C)C[C@H](NC(=O)[C@H](Cc1ccccc1)NC(=O)OCc1ccccc1)C(=O)C=O`, the Potency entry was “inactive”.

Source of the values: PubChem BioAssay (NCATS).
